Here are results for 29 molecules from PubChem BioAssay (NCI).

Structures are written as SMILES. Several values for one entry are separate records, joined by “and”; a condition that tells them apart may be missing. Identical values can stand only once. This is part of a sample that, as a whole, favours compounds with a hit. Of some 83,000 tested, about 20% had one in any assay.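 For each line, cells grew in 96-well plates with the test compound present at a single concentration for 48 hours.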 Activity calls are given as the source filed them.

The first assay relates to ACHN renal. In words: NCI-60 one-dose screen, 48 h (100 = growth as untreated, 0 = no growth, -100 = all killed). As to conditions: 10 µM. The method, then:
Growth inhibition of the ACHN human tumor cell line is measured as a screen for anti-cancer activity. Cells are grown in 96 well plates and exposed to the test compound for 48 hours. Compounds are tested at a single concentration, which is 10^-5 M for most compounds. The reported endpoint is percent growth (GI% or GIPRCNT), where numbers from 0 - 100% represent growth inhibition, and numbers from -100% - 0 represent cell death. For example, a value of 40 represents 60% growth inhibition. A value of 0 means no net growth occurred over the course of the experiment. A value of -40 indicates 40% of cells at the beginning of the experiment died by the end of the experiment. A value of -100 means all cells are dead at the end of the experiment.
NCI-60 Human Tumor Cell Lines Screen was performed using the standard one-dose NCI protocol, which is described in more detail at https://dtp.cancer.gov/discovery_development/nci-60/default.htm.
Compounds with GIPRCNT values below 10 were considered active. Activity score was based on GIPRCNT using the following formula: […]
Score is 0 for GIPRCNT values of 100 or above, 50 for GIPRCNT values of 0, and 100 for GIPRCNT values of -100.
Turning to `S=C(SSC(=S)N1CCCCC1)N1CCCCC1`, the growth was 106% (inactive).

The same assay, now with this note: 10 µM unless noted.
`CC1=C(CO)C2=C(C)C3(CC3)[C@@](C)(O)C(=O)C2=C1`: the growth is -16.4% (active). On the same count and under the same terms, the result for `CC[C@@]1(O)C[C@H](OC2CC(N(C)C)C(O)C(C)O2)c2c(O)c3c(c(O)c2[C@H]1OC1CC(N(C)C)C(O)C(C)O1)C(=O)c1cccc(O)c1C3=O` (stereo not given in full) reads -31% (active); that for `CCCCCCCCCCCC1CCCC(C)N1` (stereo not given), 77.8% (inactive). Still for that read-out and setting: the result for `CCOC(=O)C(NC(=O)C(Cc1ccc(N(CCCl)CCCl)cc1)NC(C)=O)C(C)C` (stereo not given) reads 42.7% (inactive); that for `C[C@]12CC[C@H](O)CC1=CC[C@@H]1[C@@H]2CC[C@]2(C)C(=O)CC[C@@H]12`, 108% (inactive). Still for that read-out and setting: for `CN1CCN(c2ccc([N+](=O)[O-])c3no[n+]([O-])c23)CC1` the value was -84% (active); for `Oc1cccc2cccnc12`, 83.5% (inactive) and 117% (inactive) and 96% (inactive); for `CCC(=O)OC1CCn2c1nc1c2C(=O)C(C)=C(N2CC2)C1=O` (stereo not given), -25.3% (active). Consider `CC1=C2C(=O)[C@H]3[C@@H](CC=C4C[C@@H](O)CC[C@@]43C)[C@@H]2CC[C@]12O[C@@H]1C[C@H](C)CN[C@H]1[C@H]2C`, for which the growth is 108% (inactive). Take `CC[C@@]1(O)C(=O)OCc2c1cc1n(c2=O)Cc2cc3ccccc3nc2-1`: the growth is -72.6% (active). On the same count and under the same terms, the result for `CCC1(O)CC(OC2CC(N(C)C)C(OC3CC4OC5CC(=O)C(C)OC5OC4C(C)O3)C(C)O2)c2c(cc3c(c2O)C(=O)c2c(O)ccc(O)c2C3=O)C1C(=O)OC` (stereo not given) reads -17.6% (active). As to `O=C1c2ccccc2C(=O)C(Cl)C1Cl` (stereo not given), the growth is -100% (active). Still for that read-out and setting: the result for `Cc1c(N)nc([C@H](CC(N)=O)NC[C@H](N)C(N)=O)nc1C(=O)N[C@H](C(=O)N[C@H](C)[C@@H](O)[C@H](C)C(=O)N[C@H](C(=O)NCCc1nc(-c2nc(C(=O)NCCC[S+](C)C)cs2)cs1)[C@@H](C)O)C(OC1OC(CO)C(O)C(O)C1OC1OC(CO)C(O)C(OC(N)=O)C1O)c1cnc[nH]1` (stereo not given in full) reads -6.04% [2.5 µM] (active).

Take `CC[n+]1c(-c2ccccc2)c2cc(N)ccc2c2ccc(N)cc21`: the growth is 54.4% (inactive).

In the case of `CO[C@H](/C(C)=C/C=C/C(C)=C/c1coc(C)n1)[C@H](C)[C@H]1C[C@@H](O)[C@@]2(C)O[C@H]2/C=C/[C@@H](C)[C@@H]2C[C@@H](CC(=O)O2)C[C@H]2O[C@@H]2C(=O)O1`, the growth was -10.3% (active). Same read-out and setting: the result for `COC1=C(C)C(=O)C2=C(C1=O)C(CO)N1C(C#N)C3CC4C(C1C2N1CCOC41)N3C` (stereo not given) reads -9.01% (active); that for `COc1ccc(OC)c(/C=C/[N+](=O)[O-])c1`, -67.9% (active); that for `CC[C@@]1(O)C[C@H](OC2CC(N(C)C)C(OC3CC(O)C(OC4CCC(=O)C(C)O4)C(C)O3)C(C)O2)c2c(cc3c(c2O)C(=O)c2c(O)ccc(O)c2C3=O)[C@H]1C(=O)OC` (stereo not given in full), -86.9% (active). The same measure, in the same setting: for `NCCc1ccc(OCc2ccccc2)c(OCc2ccccc2)c1` the value was 71.1% (inactive); for `Cc1ccc(C(=O)OC(C(=O)O)C(OC(=O)c2ccc(C)cc2)C(=O)O)cc1` (stereo not given) (tested in a mixture with another compound), 66% (inactive). The same measure, in the same setting: the result for `COc1cccc2c1cc([N+](=O)[O-])c1c(C(=O)O)cc3c(c12)OCO3` reads 39.1% (inactive) and 96.1% (inactive); that for `C[C@H]1CCC/C=C/[C@@H]2C[C@H](O)C[C@H]2[C@H](O)/C=C/C(=O)O1`, 1.27% (active). On to `Oc1cc[c]([Hg][Cl])cc1`, for which the growth is 99% (inactive). For the molecule `Cc1cc(N=Nc2ccccc2C)ccc1N`, the growth is 85.3% (inactive). The same measure, in the same setting: the result for `COc1ccccc1/C=C(/C)[N+](=O)[O-]` reads 71.1% (inactive) and 107% (inactive). The same measure, in the same setting: for `COC1CC(CC2CCC(C)C(C(C)C(=O)O)O2)OC2(OC(C)(C3CCC(C)(C4OC(C5OC(O)(CO)C(C)CC5C)CC4C)O3)CC2C)C1C` (stereo not given) the value was 16.2% (inactive). On the same count and under the same terms, for `CC(=O)O[C@H]1C[C@@H]2OC3C=C(C)CCC3(C)[C@@]1(C)[C@@]21CO1` (stereo not given in full) the value was -34.8% (active) and -29.9% (active); for `CC[C@](O)(C(=O)O)c1cc2n(c(=O)c1CO)Cc1cc3ccccc3nc1-2`, -57.1% (active).

The assay is the same for the next values; noted with them: 100 µM.
For `S=C(SSC(=S)N1CCCCC1)N1CCCCC1`, the growth was -51% (active).
